# The panel holds about 83,000 compounds, 20% with a hit somewhere; the sample as a whole holds those more often.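 A percent growth of 40 corresponds to 60% growth inhibition; 0 means no net growth; -100 means all cells died. Active threshold: below 10.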 Values without a mark were called inactive. Activity calls are given as the source filed them.
# What was measured:
# Test in all cases: NCI-60 one-dose screen, 48 h (100 = growth as untreated, 0 = no growth, -100 = all killed)
# Details in all cases: 10 µM unless noted
# HCT-15 colon = test system: HCT-15 colon
# HT29 colon = test system: HT29 colon
# SNB-19 CNS = test system: SNB-19 CNS
# U251 CNS = test system: U251 CNS
# PC-3 prostate = test system: PC-3 prostate
# UACC-62 melanoma = test system: UACC-62 melanoma
# LOX IMVI melanoma = test system: LOX IMVI melanoma
# SK-MEL-28 melanoma = test system: SK-MEL-28 melanoma
# SK-MEL-5 melanoma = test system: SK-MEL-5 melanoma
# SNB-75 CNS = test system: SNB-75 CNS
Compound,growth (HCT-15 colon),growth (HT29 colon),growth (SNB-19 CNS),growth (U251 CNS),growth (PC-3 prostate),growth (UACC-62 melanoma),growth (LOX IMVI melanoma),growth (SK-MEL-28 melanoma),growth (SK-MEL-5 melanoma),growth (SNB-75 CNS)
O=C(NCCc1c[nH]c2ccccc12)C1Cc2ccccc2CN1C(=O)c1ccco1 (centres undefined),111%,114%,112%,98.5%,96.9%,93.4%,94.9%,116%,–,–
Cc1ccc(S(=O)(=O)N2CCC(C(=O)Nc3ccc(F)cc3F)CC2)cc1,103%,75.5%,86.5%,101%,93.9%,86.4%,82.3%,122%,64.8%,–
O=C(CNC(=O)c1cccc2ccccc12)Nc1ccccc1Oc1ccccc1,8.09% (active),1.97% (active),33.8%,11.5%,2.31% (active),21.3%,15.5%,57.8%,-33.1% (active),–
CCC1=C[C@@H]2CN(C1)Cc1c([nH]c3ccccc13)[C@@](C(=O)OC)(c1cc3c(cc1OC)N(C=O)[C@H]1[C@@](O)(C(=O)OC)[C@H](OC(C)=O)[C@]4(CC)[C@@H]5C[C@@H]5CN5CC[C@]31[C@@H]54)C2,10.3%,-5.12% (active),28.3%,11.8%,7.43% (active),18.5%,7.6% (active),60.9%,-26.9% (active),–
O=C(O)C(=Cc1c2ccccc2cc2ccccc12)C(=O)O,106%,105%,101%,101%,97.2%,93.5%,86.8%,114%,104%,–
COC12CC(=O)C(C(C)=O)=C(O)C1(C)c1c(O)c(C)c(O)c(C(C)=O)c1O2 (centres undefined),66.6%,86.5%,52.8%,57.2%,73%,40.6%,57.5%,86.4%,46.1%,–
CCN(Cc1ccc(CN(CC)C(=O)C(Br)Br)cc1)C(=O)C(Br)Br,24.5%,6.76% (active),60.8%,-9.38% (active),41.3%,18.2%,37.1%,36.7%,12.3%,–
CCCCNC(=O)NS(=O)(=O)c1ccc(N2N=C(c3ccc(C)cc3C)CC2c2ccc(OC)cc2)cc1 (centres undefined),47%,88%,81.2%,44.9%,50.1%,60%,56.2%,44.8%,55.6%,–
CC(=O)c1cc(C(=O)c2ccc3c(c2)Sc2ccccc2N3)c2cc(C)ccn12,8.38% (active),-57% (active),31.6%,11.3%,18%,30.2%,17%,56.1%,-26.6% (active),–
Oc1ccc(Cl)cc1-c1cc(-c2ccc(Cl)cc2)n[nH]1,25%,103%,81.2%,–,45.6%,64%,58.2%,87.6%,70.9%,–
Cc1ccc2c(c1)C(C)Cc1c(N(C)C)ncnc1N2C (centres undefined),20.6%,4.7% (active),43.8%,–,32.8%,33%,37.7%,56.6%,–,14%
CC(=O)/C=C/c1cc2cc(Cl)ccc2[nH]c1=O,76%,76.8%,68.8%,62.1%,77.5%,80.8%,69.1%,99.9%,96.5%,–
COc1cccc(/C=C2\SC(N3CCN(c4ccccn4)CC3)=NC2=O)c1,105%,–,99.4%,105%,88.9%,95.9%,94.7%,110%,97.1%,–
CCN(CC)CCCC(C)N=c1cc(Nc2cc(=NC(C)CCCN(CC)CC)c3cc(OC)ccc3o2)oc2ccc(OC)cc12 (centres undefined),-16.7% (active),–,2.11% (active),-57.6% (active),-26.4% (active),–,-77.7% (active),-94.6% (active),-97.8% (active),-90.8% (active)
O=C(c1ccncc1)N1N=C(c2ccc(Cl)cc2)CC1c1c[nH]c2ccccc12 (centres undefined),93.6%,–,105%,93.4%,82.8%,90.5%,86.9%,107%,93.3%,82.4%
COc1ccc(-c2nc3sccn3c2-c2ccnc(NCCCNS(=O)(=O)c3ccc(F)cc3)n2)cc1,–,20%,42.6%,26.1%,21.1%,-34.4% (active),6.15% (active),11.5%,-59.6% (active),40.4%

Compound,growth (HCT-15 colon),growth (HT29 colon),growth (SNB-19 CNS),growth (U251 CNS),growth (PC-3 prostate),growth (UACC-62 melanoma),growth (LOX IMVI melanoma),growth (SK-MEL-28 melanoma),growth (SK-MEL-5 melanoma),growth (SNB-75 CNS)
COc1ccc(/C(=N/O)c2cc(OC)c(OC)c(OC)c2)c(OC)c1N,24.5%,–,45.2%,27.5%,19.2%,31.7%,45%,59.2%,14.4%,8.03% (active)
O=C(CN1CCN(c2cc3c(cc2F)c(=O)c(C(=O)O)cn3C2CC2)CC1)Nc1ccc(C(=O)/C=C/c2ccccc2)cc1,56.8%,–,40.3%,14.9%,55.2%,35.5%,5.67% (active),85.7%,–,61.8%
COc1ccc(-c2nc3sccn3c2-c2ccnc(NCCNS(=O)(=O)c3ccc(C(F)(F)F)cc3)n2)cc1,9.19% (active),–,34.2%,15.4%,9.86% (active),0.0074% (active),2.4% (active),13.9%,-94.1% (active),29.5%
O=S(=O)(NCCNc1cc(-c2cn(-c3ccccc3)nc2-c2ccccc2)ccn1)c1cccc2ccccc12,43.4%,–,67%,53.3%,15.3%,56.5%,45.8%,62.9%,26.5%,59%
O=C(CCl)NCCNc1nccc(Nc2ccc(S(=O)(=O)Nc3ccccn3)cc2)n1,4.99% (active),–,17.4%,-68.1% (active),36.3%,5.42% (active),-64.1% (active),38%,-41.6% (active),32.5%
COc1ncc(-c2ccc3ncnc(Nc4cccc(Cl)c4)c3c2)cc1NS(=O)(=O)C1CC1,27.6%,–,49.7%,–,24.4%,25.1%,34.8%,39.4%,37.3%,-1.09% (active)
Cc1cc2c(c(=O)o1)C(c1ccc(OC(=O)N3CCOCC3)cc1)C(C#N)=C(N)O2 (centres undefined),101%,–,101%,100%,103%,108%,96.4%,110%,103%,–
Cc1cc(-c2ccccc2)c(C)n1Cc1ccc(Cl)cc1,32.8%,–,61%,25%,57.3%,40.7%,45%,55.8%,40.7%,38.5%
O=C(Nc1ccccc1)OCC1OCOC(COC(=O)Nc2ccccc2)C1OC(=O)Nc1ccccc1 (centres undefined),51.7%,–,73.2%,74.9%,64.2%,73.1%,29.7%,39.2%,67.8%,32%
COC(=O)CC/C(C)=N\Nc1ccc([N+](=O)[O-])cc1,34.8%,–,99.4%,–,45.8%,26.6%,16.2%,96%,73.8%,91.5%
COc1ccc(NC(=O)c2cc3ccccc3nc2Nc2cc(OC)c(OC)c(OC)c2)cc1,36.3%,–,78.9%,54.2%,57.6%,64.4%,52.8%,73.2%,44.3%,69.4%
O=C(O)c1ccc(-n2cc(CNc3ccc(C(F)(F)F)cc3)c(-c3ccccc3)n2)cc1,84.3%,–,102%,81%,79.7%,72.9%,89.2%,95.2%,91.5%,92.1%
C=C1C(=O)O[C@H]2[C@H]1CC/C(COC(=O)NCCc1ccc(Br)cc1)=C\CC[C@@]1(C)O[C@@H]21,1.58% (active),–,40.9%,41.2%,36.4%,-54.3% (active),-68.2% (active),30.6%,64%,56.8%
O=C(CCCn1c(=O)c2sc3ccccc3c2n2nnc(-c3ccccc3)c12)NCCc1cnc[nH]1,-63.1% (active),–,-12.3% (active),-51.2% (active),-14% (active),-78.5% (active),-16.7% (active),-49.7% (active),-69.6% (active),28.2%
CCO/C=N/NC(=O)c1ccncc1,108%,–,105%,–,97.3%,107%,98.7%,108%,104%,93.3%

# Source: PubChem BioAssay (NCI)
